# Source: PubChem BioAssay
# Experiment: compound effects on lung adenocarcinoma cell viability – A549, calcein-AM fluorescence, 48 h, basal, profiling panel (AID 1162); further: test concentration not given here
# Details: higher = more signal
row,SMILES,z-score
1,COC(=O)[C@@]1(Cc2ccc(OC)cc2)[C@H]2c3cc(C(=O)N4CCCC4)n(CCc4ccccn4)c3C[C@H]2CN1C(=O)c1ccccc1,-0.991
2,CC(=O)N1Cc2ccccc2C[C@@]2(N=C(c3ccc(OCCCO)cc3)O[C@H]2c2ccccc2)C1=O,-1.09
3,CC(C)NC(=O)[C@@]1(c2ccc([N+](=O)[O-])cc2)CC(=O)N(C(C)C)[C@@H]1c1ccc(CO)cc1,1.19
4,CC(C)C(O)C1C=CC2C(=O)N(C)C(=O)C2N1N1CCCCC1 (stereo not given),0.553
5,CCCC[C@@H]1C[C@H]1[C@@H](NC(=O)c1ccccc1)c1ccccc1,-1.2
6,CCN(CC)c1ccc(N2CC=CC34O[C@@H]5/C=C\CCCOC(=O)C5[C@H]3C(=O)N(CCCO)[C@@H]4C2=O)cc1 (stereo not given in full),-0.13
7,COc1ccc(C(O)C2C=CC3C(=O)N(c4ccccc4)C(=O)C3N2Nc2ccccc2)c2ccccc12 (stereo not given),-0.308
8,O=[N+]([O-])c1ccc(C[n+]2ccc(CCCO)cc2)o1,-0.38
9,C[N+](C)(C)CCCCNC(=O)[C@H]1C[C@H]2C(=O)N3CCC[C@H]3C(=O)N2[C@H]1c1ccc(O)cc1,-0.814
10,COCCOC(=O)N1C(=O)[C@@]2(c3ccccc31)[C@H](C(=O)N1CCCCCCC1)[C@H]1C(=O)O[C@H](c3ccccc3)[C@H](c3ccccc3)N1[C@@H]2c1ccccc1OCCO,-0.501
11,C=CCC(OC(C)=O)[C@@H]1[C@@H](N(Cc2ccc(-c3ccccc3)cc2)C(=O)c2ccc(C)cc2)c2cc(OCCCO)ccc2N1C(=O)Cc1ccc(OC)cc1 (stereo not given in full),0.837
12,COC(=O)[C@@]1(Cc2ccc(OC)cc2)[C@H]2c3cc(C(=O)N4CCCC4)n(C[C@H](O)CO)c3C[C@H]2CN1C(=O)c1ccccc1,-0.892
13,O=C1O[C@H](c2ccccc2)[C@H](c2ccccc2)N2[C@H]1[C@@H](C(=O)NC[C@H](O)c1ccccc1)[C@]1(C(=O)Nc3ccc(C#CC4=CCCCC4)cc31)[C@H]2c1ccc(O)cc1,-1.06
14,COc1ccc([Si](C)(C)[C@@H]2[C@@H](CCO)O[C@]3(C(=O)N(Cc4ccccc4)c4ccc(N(C=O)c5ccccc5)cc43)[C@H]2C)cc1,-0.77
15,COc1cc(NN2C(C(O)c3ccccc3)C=CC3C(=O)N(c4ccccc4)C(=O)C32)cc(OC)c1OC (stereo not given),-0.873
16,CN(C)CCCCNC(=O)[C@@H]1C[C@@H]2C(=O)N[C@@H](CCCCN)C(=O)N2[C@@H]1c1cccc(OCCO)c1,-0.144
17,COc1c(C)cc(-c2cc3c(c(-c4ccccc4)n2)[Si](C(C)C)(C(C)C)O[C@H]3c2ccccc2)cc1C,-0.77
18,[N-]=[N+]=NCc1ccccc1C[C@]1(C(=O)NCc2ccccc2)COC(c2ccc(OCCCO)cc2)=N1,-2.45

row,SMILES,z-score
1,C=CCOC(=O)[C@@H]1[C@H]2C(=O)O[C@H](c3ccccc3)[C@H](c3ccccc3)N2[C@H](c2ccc(OCCOC(=O)[C@H]3C[C@H]4C(=O)N[C@@H](CCCC[N+](C)(C)C)C(=O)N4[C@H]3c3cccc(OCCO)c3)cc2)[C@@]12C(=O)Nc1ccc(I)cc12,-0.299
2,O=C1OCC=C[C@H]2OC34C=CCN(c5ccc(Cl)cc5)C(=O)[C@H]3N(CCCO)C(=O)[C@@H]4[C@@H]12 (stereo not given in full),-0.0108
3,O=c1cccc(-c2ccccc2)o1,-1.18
4,C=C(COC)C(=O)CC[C@H](OC(=O)c1cccnc1)c1ccccc1OCCO,-0.414
5,CCCCCN1CC=CC23O[C@@H]4C=CCCOC(=O)C4[C@H]2C(=O)N(CCCO)[C@@H]3C1=O (stereo not given in full),-0.55
6,CCN(CC)c1ccc(N2CC=CC34O[C@@H]5C=CCOC(=O)[C@@H]5[C@H]3C(=O)N(CCCCCO)[C@@H]4C2=O)cc1 (stereo not given in full),-0.46
7,C#C[C@H]1Oc2ccccc2S(=O)(=O)N2CCC[C@@H]12,-0.308
8,O=C1C2C=CC(C(O)c3ccc(B(O)O)cc3)N(Nc3ccc([N+](=O)[O-])cc3)C2C(=O)N1c1ccccc1 (stereo not given),-2.05
9,O=C1OCCC/C=C\[C@H]2OC34C=CCN(CCN5CCOCC5)C(=O)[C@H]3N(CCO)C(=O)[C@@H]4C12 (stereo not given in full),-1.18
10,CC(=O)n1cc(C(O)C2C=CC3C(=O)N(c4ccccc4)C(=O)C3N2Nc2ccc(C#N)cc2)c2ccccc21 (stereo not given),1.38
11,COc1ccc(C(=O)Nc2cccc(CN3C(=O)[C@@]4(O[C@@H](CCn5cc([C@H](O)c6ccccc6)nn5)[C@H]([Si](C)(C)c5ccc(OC)cc5)[C@H]4C)c4ccccc43)c2)cc1,-0.311
12,COC(=O)[C@@]1(Cc2ccc(F)cc2)[C@H]2c3cc(C(=O)N4CCCC4)n(CCc4ccc(OC)c(Br)c4)c3C[C@H]2CN1C(=O)c1ccccc1,-1.58
13,CC(C)N1C(=O)c2ccccc2[C@](C)(C(=O)NC2CC2)[C@@H]1c1ccc(CO)cc1,-0.778
14,CCCNC(=O)[C@@]1(C)c2ccccc2C(=O)N(Cc2ccc(OC(F)(F)F)cc2)[C@H]1c1ccc(CO)cc1,0.951
15,C=CCC(OC(C)=O)[C@@H]1[C@@H](N(Cc2ccc(-c3cccc(C(F)(F)F)c3)o2)C(=O)Cc2ccc(OC)cc2)c2cc(OCCCO)ccc2N1C(=O)Cc1ccc(OC)cc1 (stereo not given in full),1.92
16,COC(=O)[C@@]1(Cc2ccccc2)[C@H]2c3cc(C(=O)N(C)C)n(Cc4cc(F)c(F)c(F)c4)c3C[C@H]2CN1C(=O)c1ccccc1,-0.749
17,C=C(C)[C@@H]1CC=C(C(O)C2C=CC3C(=O)N(Cc4ccccc4)C(=O)C3N2n2cnnc2)CC1 (stereo not given in full),-0.675
